HP1b binding inh = HTS for Inhibitors of HP1-beta Chromodomain Interactions with Methylated Histone Tails; Chromobox protein homolog 1 (Homo sapiens), P83916; AlphaScreen HP1-beta / biotin-H3K9me3 peptide binding; Potency, µM (highest dose often 114 µM), for the others: at the top dose activity change, negative = inhibition, hits mostly inhibitors; hit rate 0.56% among 390,000; further: nearly all actives have a fitted effect of over 70% in size
Target sequence (P83916 whole entry, looked up): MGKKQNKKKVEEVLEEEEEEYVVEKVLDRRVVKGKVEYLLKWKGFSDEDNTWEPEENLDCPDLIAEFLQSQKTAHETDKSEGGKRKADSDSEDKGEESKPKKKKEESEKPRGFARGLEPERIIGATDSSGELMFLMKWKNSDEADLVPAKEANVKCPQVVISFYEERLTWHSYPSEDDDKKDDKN
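Compound inhibition of the preformed complex between 50 nM HP1-beta and 50 nM biotinylated H3K9me3 peptide was read by AlphaScreen. Buffer was PBS pH 7.4 with 0.01% Tween-20. Incubations ran 30 min at room temperature, with 10 ug/mL donor/acceptor beads.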
BAZ2B block = qHTS Assay for Inhibitors of BAZ2B; Bromodomain adjacent to zinc finger domain protein 2B (Homo sapiens), Q9UIF8; AlphaScreen BAZ2B-H3K14Ac peptide displacement; Potency, µM (series often up to 114 µM), for the others: top-dose activity change, negative = inhibition, hits mostly inhibitors; hit rate 4.4% among 360,000; further: on the % scale 0 is the no-effect control and ±100 the full control effect; nearly all actives have a fitted effect of over 60% in size
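Multi-concentration screen (max 110 uM) measuring displacement of acetylated histone H3 peptide from BAZ2B by AlphaScreen, using 50 nM protein, 50 nM peptide and 10 ug/mL streptavidin donor plus Ni-chelate acceptor beads.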
Sfp PPTase inh = qHTS Assay for Inhibitors of Bacillus subtilis Sfp phosphopantetheinyl transferase (PPTase) | 4'-phosphopantetheinyl transferase ffp (Bacillus subtilis), Q9F4F7 | Biochemical Sfp PPTase activity, qHTS | Potency, µM, for the others: largest response in the series, negative = inhibition, hits mostly inhibitors | hit rate 3.5% among 310,000;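 further: the enzyme is Sfp with the accession as filed and its product quenches rhodamine fluorescence; 0% = enzyme reaction without inhibitor and -100% = no enzyme wells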
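Fluorescence-quenching assay: 15 nM Sfp-PPTase preincubated 15 min at room temperature with compound, then 5 uM rhodamine-CoA and 12.5 uM BHQ-2-labelled YbbR peptide added. Fluorescence (ex 525/em 598 nm) read at start and after 30 min; difference gives rate.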
JMJD2A Tudor = qHTS Assay for Inhibitors of JMJD2A-Tudor Domain; Lysine-specific demethylase 4A (Homo sapiens), O75164; AID 504339, 2011; hit rate 4.4% among 390,000; Potency, µM (series often up to 114 µM), for the others: top-dose activity change, negative = inhibition, actives largely listed as inhibitors; AlphaScreen JMJD2A-Tudor / H3K4me3 peptide binding; further: on the % scale 0 is the no-effect control and ±100 the full control effect; nearly all actives have a fitted effect of over 50% in size
L3MBTL1 block = qHTS Assay for the Inhibitors of L3MBTL1. Lethal(3)malignant brain tumor-like protein 1 (Homo sapiens), Q9Y468. AlphaScreen L3MBTL1–H3K9me1 peptide binding. Potency, µM (titrated, usually from 57.1 µM), for inactives: at the top dose activity, negative = inhibition, usual class: inhibitors. hit rate 0.66% among 230,000. AID 485360, 2010; further: on the % scale 0 is the no-effect control and ±100 the full control effect; nearly all actives have a fitted effect of over 60% in size
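First, the protein-peptide complex forms for 30 min at room temperature (L3MBTL1 50 nM, biotinylated H3K9me1 peptide 75 nM). Next, compounds are pin-transferred and incubated 30 min. Finally, AlphaScreen beads are added and read after 30 min.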
G9a block = qHTS Assay for Inhibitors of Histone Lysine Methyltransferase G9a. Potency, µM (titrated, usually from 102 µM), without a hit: top-dose activity, negative = inhibition, hits mostly inhibitors. G9a H3K9 monomethylation, AlphaScreen, 2 h. Histone-lysine N-methyltransferase EHMT2 (Homo sapiens), Q96KQ7. hit rate 8.8% among 350,000; further: on the % scale 0 is the no-effect control and ±100 the full control effect; nearly all actives have a fitted effect of over 75% in size
Target sequence (Q96KQ7 913-1193 limits assumed): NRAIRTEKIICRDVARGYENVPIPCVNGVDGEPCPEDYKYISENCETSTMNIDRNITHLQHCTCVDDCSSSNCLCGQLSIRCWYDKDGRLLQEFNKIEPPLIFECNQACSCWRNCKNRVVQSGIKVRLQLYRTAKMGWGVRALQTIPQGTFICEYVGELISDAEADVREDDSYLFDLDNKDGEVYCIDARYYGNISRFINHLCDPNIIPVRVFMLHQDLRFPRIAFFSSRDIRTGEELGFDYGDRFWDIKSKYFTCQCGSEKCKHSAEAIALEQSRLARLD
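Enzyme 20 nM + cpd, 15 min RT; add b-H3K9 pep 500 nM / SAM 20 uM; 2 h RT; anti-H3K9me1 Ab 0.5 ug/mL + SA donor / anti-rabbit acceptor beads 20 ug/mL each, 10 min; AlphaScreen read.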
An asterisk follows results filed as active; ? = inconclusive; nt = no result shown; [ ] = remark or other dose. A selection: hits, their analogues and other compounds. The true share with any hit is near 12%. The call rests on the fitted dose curve; in most records, active means well fitted curve in the direction sought with a large enough effect; inconclusive means small, poorly fitted or top-dose-only effect, or another doubt; inactive means no such curve, though single readings can be large; an effect the other way counts as inactive or inconclusive. Potency means the concentration at half of the fitted maximal effect.

SMILES	HP1b binding inh	BAZ2B block	Sfp PPTase inh	JMJD2A Tudor	L3MBTL1 block	G9a block
CC(C)(C)c1cc(CN2CCN(CCO)CC2)cc(C(C)(C)C)c1O	25%	?	?	-19%	-12%	?
CCCCc1cc(-c2n[nH]c(=S)o2)c2ccccc2n1	16%	?	-7%	-25%	nt	4.5µM*
COc1ccc(CCN(C)CC(O)COc2ccc(C(C)=O)cc2OC)cc1OC (configuration not stated)	79µM*	-30%	-2%	28µM*	nt	28µM*
COCCn1c(=O)c(-c2cccs2)nc2cnc(N3CCOCC3)nc21	nt	nt	15%	nt	nt	6%[0.501 µM]
COc1ccc(-c2sc(C(=O)c3ccc(Cl)cc3Cl)cc2CC(=O)O)cc1	16%	13%	5%	11%	nt	16%
CC(=O)CCc1ccc(OCC(O)CNCCOc2ccc(C)cc2)cc1 (configuration not stated)	12%	0%	5%	-13%	nt	2%
N#Cc1cccc(NS(=O)(=O)c2ccc3c(c2)CCC(=O)N3)c1	nt	nt	nt	-4%	nt	nt
CN=C(N)NCCC[C@H](N)C(=O)O	33%	-10%	-12%	-16%	0%	?
O=C(Cn1ccc(=O)[nH]c1=O)Nc1ccc(O)c([N+](=O)[O-])c1	6%[57 µM]	nt	nt	-16%	nt	nt
COc1ccccc1-c1sc2cc3c(cc2c1-c1ccc(OCCN2CCOCC2)cc1)OCO3	-24%	nt	nt	50µM*	-12%	nt
NC(=O)COC(=O)C12CC3CC(CC(O)(C3)C1)C2	-5%	-11%	17%	-35%[57.1 µM]	nt	-35%
CN(C)c1ccc(S(=O)(=O)N2CCCCC2)cc1NC(=O)C1=COCCO1	18%	-10%	-6%	-24%	nt	13%
COc1ccccc1C1C(C(=O)c2ccc(C)o2)=C(O)C(=O)N1c1cc(C)on1 (configuration not stated)	22%	?	-18%	-10%	nt	89µM*
CC(C)C1C(=O)N(S(C)(=O)=O)[C@H]2CCN(C(=O)/C=C/CN3CCCCC3)[C@@H]12 (some centres not stated)	nt	nt	-2%	nt	nt	nt
Cc1ccc(C(=O)Nc2ccccc2C(=O)O)cc1NC(=O)COc1c(C)cccc1C	31%	79µM*	-2%	-7%	2%	25%[12.7 µM]
CC(NC(=O)CCC(=O)NC(C)C1COc2ccccc2O1)C1COc2ccccc2O1 (configuration not stated)	27%	10%	10%	-16%	1%	5%[59 µM]
CCn1c(SCC(=O)Nc2ccc(N3CCOCC3)c(Cl)c2)nnc1-c1ccc(N)cc1	43%	-1%	4%	?	nt	45µM*
Cc1ccccc1S(=O)(=O)Cc1ccc(C(=O)NC2CCCC2)o1	67%	-1%	11%	-8%	nt	-6%
COc1cccc(CN2CCN(c3ncccn3)CC2)c1OC	?	50µM*	-20%	28µM*	10%	?
O=C(N/N=C/c1ccccc1)c1ccc(NC(=O)c2ccc(F)cc2)cc1	16%	-3%	15%	0%	nt	-44%
CCc1ccccc1OCCCN1CCCC1	-15%	?	-2%	-89%	?	50µM*
COc1ccc(/C(N)=N/OC(=O)c2ccc([N+](=O)[O-])c(C)c2)cc1OC	45%	-21%	4%	-14%	1%	-39%[59 µM]
COc1ccc(NS(=O)(=O)c2cccc(C(=O)NNC(=O)c3ccc(=O)[nH]c3)c2)cc1	13%	-3%	nt	-21%	7%	-9%[59 µM]
Cc1ccc(NC(=O)CCS(=O)(=O)c2ccc(Br)cc2)nc1	3%	8%	5%	20µM*	3%	8%
NC1=NC(=O)C(CC(=O)c2ccc(Cl)cc2)S1 (configuration not stated)	52%	-2%	-5%	-2%	-2%	?
SMILES	HP1b binding inh	BAZ2B block	Sfp PPTase inh	JMJD2A Tudor	L3MBTL1 block	G9a block
Cc1cc(C)cc(S(=O)(=O)c2cnc3ccccc3n2)c1	?	20%	-18%	11µM*	-14%	29%
CC(C)n1cnc2cc(NCc3nc4ccccc4n3C)ccc21	10%	?	-3%	?	-10%	45µM*
COc1ccc(N2CCN(CCCNC(=O)c3ccc4nc(N5CCCCC5)sc4c3)CC2)cc1	?	25µM*	nt	45µM*	nt	?
Cc1ccc(C(OCC(O)CN2CCCCC2)c2ccccc2)cc1 (configuration not stated)	28%	0%	-8%	-5%	nt	-1%
CCOC(=O)c1cc(-c2ccccc2)n(CCC(=O)Nc2ccc(OC)c(Cl)c2)c1C	22%	-4%	nt	-34%	nt	-25%[59 µM]
COc1ccccc1NC(=O)C(=N\O)/C(C)=N/O	-16%	-34%	7%	?	1%	10µM*
Nc1ccc2nc(CN3CCOCC3)[nH]c2c1	35%	50µM*	-29%	?	nt	?
Cc1cccc(/C=C/C(=O)c2ccc(NC3=NCCCS3)cc2)c1	-16%	?	-14%	45µM*	-1%	?
COc1ccc(-c2c(C#Cc3ccsc3)c3ccccc3n2C)cc1	38%	?	-14%	-14%	-7%	32µM*
COc1ccc(N2CCN(CC(O)COc3ccc(C(C)(C)C)cc3)CC2)cc1 (configuration not stated)	-1%	?	nt	79µM*	nt	?
COc1ccc(OC)c(S(=O)(=O)NCCc2sc(-c3ccc(C)cc3)nc2C)c1	33%[57 µM]	-19%	nt	-36%	nt	-1%[59 µM]
N#Cc1nc(NCCCO)nc(Nc2ccccc2)n1	nt	nt	nt	-24%	nt	nt
CCCn1c(N)c(N(CCOC)C(=O)c2ccc(N3CCCC3=O)cc2)c(=O)[nH]c1=O	38%	5%	nt	0%	8%	56µM*
CC(C)c1ccc(NC2CCCN(C(=O)CSc3nncn3C)C2)cc1 (configuration not stated)	23%	-18%	6%	-18%	nt	?

Source: PubChem
